Inconclusive results are not listed. Entries that show only a call come without a potency. Calls of active or inactive are those of the source. The call rests on the fitted dose curve; in most records, active means well fitted activation curve with a large enough effect; inconclusive means small, poorly fitted or top-dose-only effect; inactive means flat fitted curve, though single readings scatter.
Assay: Primary redox qHTS assay for identification of artifact compounds. (AID 1845223)
Conditions: Amplex Red/HRP redox cycling with DTT, fluorescence; series mostly up to 53.8 µM
How it was run: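 Redox-cycling detection via DTT (250 uM final) oxidation coupled to Amplex Red (25 uM)/HRP (250 mU/mL) in HBSS. 15 min preincubation plus 30 min after DTT, room temperature. Ex/Em 525/598 nm; 4-parameter Hill fit against DMSO and 10 uM DA3003.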
For `CC1[C@@H](O)[C@@H](O)C2[C@]3(C)C(C[C@H]4OC(=O)[C@H](O)[C@]1(O)[C@@]24C)C(C)(O)C[C@H](O)[C@H]3O` (stereo not given in full), the Potency was “inactive”. In the case of `O=C(O[C@H]1[C@@H]2C=CO[C@@H](O[C@@H]3O[C@H](CO)[C@@H](O)[C@H](O)[C@H]3O)[C@@H]2[C@@]2(CO)O[C@@H]12)c1ccc(O)c(O)c1`, the Potency is reported as “inactive”. For `C=C1CC/C=C(/CO)C(=O)C[C@@H]2[C@@H]1CC2(C)C`, the Potency was “inactive”. For `CC1(C)CC2C(C1)C1(C)CCC13OC3(CO)C2O` (stereo not given), the Potency was “inactive”. In the case of `Cc1[nH]cnc1C1CCN(c2nc3cccc4c3n2CCC4=O)CC1`, the Potency is reported as “inactive”.

— PubChem BioAssay (NCATS)
